# A selection: hits, their analogues and other compounds. The true share with any hit is near 11%.
# hNpr1 antagonist: antagonists of human natriuretic peptide receptor Npr1 | HEK293 hNpr1 GloSensor cGMP, ANP-stimulated luminescence | Potency, µM (top dose mostly 46.3 µM), for the others: top-dose activity change, negative = inhibition, most hits filed as inhibitors | actives 1.6% (n = 76,000); calls by dose curve; also: % is scaled to controls: 0 for no effect and ±100 for the full control effect; nearly all actives have a fitted effect of over 60% in size
#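 HEK293 cells stably expressing human Npr1 and cGMP GloSensor pGS-40F, loaded 2 h with 2% GloSensor reagent, given compound 30 min at room temperature. Luminescence read before and 20 min after 0.1 nM hNppA.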
# HEK cytotox: kills HEK 293 cells; AID 1345083; HEK 293 viability, ATP luminescence (CellTiter-Glo), 48-72 h; Potency, µM (top dose mostly 115 µM), for the others: at the top dose activity change, negative = cytotoxicity, usual class: inhibitors; actives 6.6% (n = 94,000); also: % is scaled to controls: 0 for no effect and ±100 for the full control effect; nearly all actives have a fitted effect of over 60% in size
#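 ATP-coupled CellTiter-Glo luminescence served as viability read-out, recorded 10 min after reagent addition at room temperature. HEK 293 cells, 250 cells/well, had been incubated with pintool-transferred compound for 48 or 72 hr at 37 degree Celsius.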
# 3T3 cytotox: NIH 3T3 cell cytotoxicity. NIH 3T3 viability, CellTiter-Glo ATP luminescence, 48-72 h. Potency, µM (series often up to 96.7 µM), without a hit: top-dose activity change, negative = cytotoxicity, most hits filed as inhibitors. actives 4.3% (n = 94,000); also: % is scaled to controls: 0 for no effect and ±100 for the full control effect; nearly all actives have a fitted effect of over 55% in size
#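 Viability of NIH 3T3 cells after 48 or 72 hr compound treatment at 37 °C was assessed by CellTiter-Glo, with luminescence imaged following a 10 min room-temperature step.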
# FLuc inh: inhibitors of firefly (Photinus pyralis) luciferase; P08659; AID 1347043; actives 2.5% (n = 76,000); Potency, µM (highest dose often 115 µM), hits mostly inhibitors; purified P. pyralis luciferase, luminescence, biochemical; also: % is scaled to controls: 0 for no effect and ±100 for the full control effect; nearly all actives have a fitted effect of over 65% in size
#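 Biochemical qHTS: compound (6-point titration) added to 10uM D-luciferin plus 10uM ATP in Tris acetate pH 7.5 buffer with Mg, Tween-20 and BSA, then purified enzyme at 10nM; light output imaged.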
# NPR1 antag cnf: confirmation of human Npr1 natriuretic peptide receptor antagonists. shares compounds with hNpr1 antagonist. HEK293 hNpr1 cGMP GloSensor luminescence, ANP-stimulated. actives 76% (n = 1,400). Potency, µM (series often up to 57.6 µM), for the others: at the top dose activity change, negative = inhibition, usual class: inhibitors. AID 1347044; calls by dose curve; also: nearly all actives have a fitted effect of over 70% in size
# NPR2 antag: antagonizes human Npr2, subtype selectivity check | Potency, µM (doses to about 57.6 µM), inactives show at the highest dose activity change, negative = inhibition, actives largely listed as inhibitors | AID 1347046 | actives 67% (n = 1,400) | shares compounds with hNpr1 antagonist | HEK293 hNpr2 GloSensor cGMP luminescence, CNP-stimulated; calls by dose curve; also: nearly all actives have a fitted effect of over 70% in size
# FLuc counter: inhibits firefly luciferase, false Npr1 antagonist flag; shares compounds with hNpr1 antagonist; purified FLuc enzyme, luminescence, Km substrate; Potency, µM (series often up to 57.6 µM), inactives show at the top dose activity change, negative = inhibition, actives largely listed as inhibitors; actives 0.7% (n = 1,400); also: 0% is about no effect
# GloSensor cGMP: reduces cGMP signal in GloSensor control cells; Potency, µM (series often up to 57.6 µM), for inactives: at the top dose activity change, negative = inhibition, actives largely listed as inhibitors; HEK293 GloSensor cGMP, SNP-stimulated, luminescence; shares compounds with hNpr1 antagonist; actives 69% (n = 1,400); calls by dose curve; also: % is scaled to controls: 0 for no effect and ±100 for the full control effect; nearly all actives have a fitted effect of over 70% in size
# * marks the source's active call; other numbers are inactive results; i = inactive; ? = inconclusive; / = not tested or not shown; [ ] = another dose, or the depositor's remark. Unless noted, calls follow the shape of the dose curve; as a rule, active = well fitted curve in the direction sought with a large enough effect; inconclusive = small, poorly fitted or top-dose-only effect, or another doubt; inactive = no such curve, though single readings can be large; an effect the other way counts as inactive or inconclusive. Potency is read from the fitted curve at half-maximal effect.
SMILES,hNpr1 antagonist,HEK cytotox,3T3 cytotox,FLuc inh,NPR1 antag cnf,NPR2 antag,FLuc counter,GloSensor cGMP
Cc1cc(C(=O)N2CC[C@H]3C(=O)NCCCCCCN(Cc4ccncc4)[C@@H]3C2)nn1C,5%,-7%,-12%,i,/,/,/,/
Cc1nn2c(c1-c1ccccc1C(N)=O)N(CCCc1ccccc1)CCC2,1.1µM*,11µM*,11µM*,i,2.8µM*,?,0%[86.2 µM],3.5µM*
COc1ccc(NC(=O)N[C@@H]2C=C[C@@H](c3c(C)nn(CCC#N)c3C)C2)cc1,-13%[70.6 µM],?,?,i,/,/,/,/
CC(C)CN1C(=O)CO[C@H](c2ccc(NC(=O)COc3ccccc3)cc2)[C@H]1CO,?,?,?,i,/,/,/,/
Cc1ccc(C(=O)N2CCN(C(=O)c3nnn4c3COC(c3ccc(F)cc3)C4)CC2)cc1C (stereo not drawn),11µM*,45µM*,?,i,27µM*,22µM*,0%,24µM*

# From PubChem
